According to PubChem BioAssay AID1159580 (chemical genetic matrix, 2015):
The whole screen tested about 5,500 compounds, of which about 2,000 (36%) were called active. Inconclusive results (about 18%) are left out. No stated cut-off is given here; in the data, active means normalized growth mostly below about 0.91 (no sharp cut-off); inconclusive means no clear call, values can overlap the other calls; inactive means mostly above about 0.92. This is one part of the list.

Experiment: chemical genetic growth profiling, strain panel (AID 1159580);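 further: tested at 20 µM; growth read once vehicle control cultures reached saturation at 30 °C; 1 = growth at the plate median or of vehicle wells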
Conditions: growth OD

Measured: normalized growth

CN[C@@H]1[C@H](OC2[C@H](O[C@H]3[C@H](O)[C@@H](O)[C@H](N=C(N)N)[C@@H](O)[C@@H]3N=C(N)N)O[C@@H](C)[C@]2(O)C=O)O[C@@H](CO)[C@H](O)[C@H]1O (stereo not given in full)
inactive: S. cerevisiae deletion strains, locus YKL009W, strain mrt4, stronger effect = lower value 1.03 | S. cerevisiae deletion strains, locus YKL068W, stronger effect = lower value 1 | S. cerevisiae deletion strains, locus YKL085W, strain MDH1 (second series), stronger effect = lower value 1 | S. cerevisiae deletion strains, locus YKL085W, strain MDH1, stronger effect = lower value 1 | S. cerevisiae deletion strains, locus YKL160W, strain elf1, stronger effect = lower value 1.02 | S. cerevisiae deletion strains, locus YKL190W, strain CNB1, stronger effect = lower value 0.997 | S. cerevisiae deletion strains, locus YKR001C, strain vps1, stronger effect = lower value 1.01 | S. cerevisiae deletion strains, locus YKR026C, strain gcn3, stronger effect = lower value 1 | S. cerevisiae deletion strains, locus YKR091W, strain srl3, stronger effect = lower value 1.01 | S. cerevisiae deletion strains, locus YLL001W, strain dnm1, stronger effect = lower value 1.03 | S. cerevisiae deletion strains, locus YLL026W, stronger effect = lower value 1.02 | S. cerevisiae deletion strains, locus YLL041C, strain sdh2, stronger effect = lower value 1 | S. cerevisiae deletion strains, locus YLR027C, strain aat2, stronger effect = lower value 1.02 | S. cerevisiae deletion strains, locus YLR039C, strain RIC1, stronger effect = lower value 0.997 | S. cerevisiae deletion strains, locus YLR058C, strain SHM2, stronger effect = lower value 1.01 | S. cerevisiae deletion strains, locus YLR102C, strain apc9, stronger effect = lower value 1.01 | S. cerevisiae deletion strains, locus YLR113W, strain HOG1, stronger effect = lower value 0.964 | S. cerevisiae deletion strains, locus YLR221C, strain rsa3, stronger effect = lower value 0.989 | S. cerevisiae deletion strains, locus YLR258W, strain gsy2, stronger effect = lower value 0.991 | S. cerevisiae deletion strains, locus YLR262C, strain YPT6 (second series), stronger effect = lower value 1.04 | S. cerevisiae deletion strains, locus YLR262C, strain YPT6, stronger effect = lower value 1.01 | S. cerevisiae deletion strains, locus YLR268W, strain sec22, stronger effect = lower value 1 | S. cerevisiae deletion strains, locus YLR320W, strain mms22, stronger effect = lower value 0.969 | S. cerevisiae deletion strains, locus YLR330W, strain CHS5, stronger effect = lower value 1 | S. cerevisiae deletion strains, locus YLR342W, strain FKS1 (second series), stronger effect = lower value 1.01 | S. cerevisiae deletion strains, locus YLR342W, strain FKS1, stronger effect = lower value 1.04 | S. cerevisiae deletion strains, locus YLR357W, strain rsc2, stronger effect = lower value 1.02 | S. cerevisiae deletion strains, locus YLR370C, strain arc18, stronger effect = lower value 1.02 | S. cerevisiae deletion strains, locus YLR371W, strain rom2, stronger effect = lower value 1.01 | S. cerevisiae deletion strains, locus YLR384C, strain iki3, stronger effect = lower value 1.01 | S. cerevisiae deletion strains, locus YLR418C, strain cdc73, stronger effect = lower value 1.02 | S. cerevisiae deletion strains, locus YML016C, strain PPZ1, stronger effect = lower value 1.02 | S. cerevisiae deletion strains, locus YML032C, strain rad52, stronger effect = lower value 1.01 | S. cerevisiae deletion strains, locus YML120C, strain ndi1, stronger effect = lower value 1.02 | S. cerevisiae deletion strains, locus YML124C, strain tub3, stronger effect = lower value 1.02 | S. cerevisiae deletion strains, locus YMR058W, strain fet3, stronger effect = lower value 1.02 | S. cerevisiae deletion strains, locus YMR078C, strain ctf18, stronger effect = lower value 1.02 | S. cerevisiae deletion strains, locus YMR125W, strain sto1, stronger effect = lower value 0.969 | S. cerevisiae deletion strains, locus YMR129W, stronger effect = lower value 1 | S. cerevisiae deletion strains, locus YMR205C, strain PFK2, stronger effect = lower value 1.02 | S. cerevisiae deletion strains, locus YMR223W, strain ubp8, stronger effect = lower value 1.02 | S. cerevisiae deletion strains, locus YMR231W, strain pep5, stronger effect = lower value 0.997 | S. cerevisiae deletion strains, locus YMR263W, strain SAP30, stronger effect = lower value 1.01 | S. cerevisiae deletion strains, locus YMR307W, strain GAS1, stronger effect = lower value 0.965 | S. cerevisiae deletion strains, locus YNL067W, strain RPL9B, stronger effect = lower value 1.01 | S. cerevisiae deletion strains, locus YNL071W, strain lat1, stronger effect = lower value 0.992 | S. cerevisiae deletion strains, locus YNL128W, strain TEP1, stronger effect = lower value 1.01 | S. cerevisiae deletion strains, locus YNL153C, strain GIM3, stronger effect = lower value 1.01 | S. cerevisiae deletion strains, locus YNL183C, strain NPR1, stronger effect = lower value 0.938 | S. cerevisiae deletion strains, locus YNL209W, strain ssb2, stronger effect = lower value 0.998 | S. cerevisiae deletion strains, locus YNL233W, strain BNI4, stronger effect = lower value 1.01 | S. cerevisiae deletion strains, locus YNL248C, strain rpa49, stronger effect = lower value 0.962 | S. cerevisiae deletion strains, locus YNL250W, strain rad50, stronger effect = lower value 1.02 | S. cerevisiae deletion strains, locus YNL271C, strain bni1, stronger effect = lower value 1.01 | S. cerevisiae deletion strains, locus YNL298W, strain CLA4, stronger effect = lower value 1.02 | S. cerevisiae deletion strains, locus YNL307C, strain MCK1, stronger effect = lower value 1.02 | S. cerevisiae deletion strains, locus YNL322C, strain KRE1 (second series), stronger effect = lower value 1 | S. cerevisiae deletion strains, locus YNR049C, strain mso1, stronger effect = lower value 0.999 | S. cerevisiae deletion strains, locus YNR052C, strain pop2, stronger effect = lower value 1 | S. cerevisiae deletion strains, locus YOL006C, strain TOP1, stronger effect = lower value 1.01 | S. cerevisiae deletion strains, locus YOL012C, strain htz1 1.07 | S. cerevisiae deletion strains, locus YOL147C, strain pex11, stronger effect = lower value 1.01 | S. cerevisiae deletion strains, locus YOR001W, strain rrp6, stronger effect = lower value 1.04 | S. cerevisiae deletion strains, locus YOR061W, strain CKA2, stronger effect = lower value 1.01 | S. cerevisiae deletion strains, locus YOR069W, strain VPS5, stronger effect = lower value 1.01 | S. cerevisiae deletion strains, locus YOR070C, strain gyp1, stronger effect = lower value 0.987 | S. cerevisiae deletion strains, locus YOR080W, strain dia2, stronger effect = lower value 1 | S. cerevisiae deletion strains, locus YOR083W, strain WHI5, stronger effect = lower value 0.989 | S. cerevisiae deletion strains, locus YOR106W, strain vam3, stronger effect = lower value 1.03 | S. cerevisiae deletion strains, locus YOR136W, strain idh2, stronger effect = lower value 1.02 | S. cerevisiae deletion strains, locus YOR144C, strain elg1, stronger effect = lower value 1.02 | S. cerevisiae deletion strains, locus YOR184W, strain ser1, stronger effect = lower value 1.03 | S. cerevisiae deletion strains, locus YOR231W, strain MKK1, stronger effect = lower value 0.979 | S. cerevisiae deletion strains, locus YOR265W, strain rbl2, stronger effect = lower value 1.01 | S. cerevisiae deletion strains, locus YOR270C, strain vph1, stronger effect = lower value 1.02 | S. cerevisiae deletion strains, locus YOR290C, strain snf2, stronger effect = lower value 0.977 | S. cerevisiae deletion strains, locus YOR316C, strain cot1, stronger effect = lower value 1.01 | S. cerevisiae deletion strains, locus YPL051W, strain arl3, stronger effect = lower value 1.01 | S. cerevisiae deletion strains, locus YPL055C, strain LGE1, stronger effect = lower value 1.01 | S. cerevisiae deletion strains, locus YPL078C, strain atp4, stronger effect = lower value 1.04 | S. cerevisiae deletion strains, locus YPL106C, strain sse1, stronger effect = lower value 0.987 | S. cerevisiae deletion strains, locus YPL240C, strain hsp82, stronger effect = lower value 1.01 | S. cerevisiae deletion strains, locus YPL241C, strain CIN2, stronger effect = lower value 1 | S. cerevisiae deletion strains, locus YPL256C, strain CLN2, stronger effect = lower value 0.976 | S. cerevisiae deletion strains, locus YPR119W, strain clb2, stronger effect = lower value 1.01 | S. cerevisiae deletion strains, locus YPR141C, strain kar3, stronger effect = lower value 1.01 | S. cerevisiae deletion strains, locus YPR163C, strain tif3, stronger effect = lower value 1.02 | S. cerevisiae deletion strains, locus YPR167C, strain met16, stronger effect = lower value 1.02 | S. cerevisiae deletion strains, strain wtn01, stronger effect = lower value 1.01 | S. cerevisiae strains, strain wild type, stronger effect = lower value 1.01
